# Compounds with a hit are over-represented: about 2.8% of the library has one in this group of screens.
# Peg3 promoter = Peg3 promoter-driven luciferase inhibitors, primary screen, cell-based, HeLa, luciferase luminescence; inhibition, % at 20 µM; HeLa PEG-Prom luciferase reporter, overnight; AID 588405, 2011; 360,000 tested, 1.7% active;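 active means inhibition of at least 50% at 20 µM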
# MITF TRPM1 inh = inhibitors of MITF-dependent TRPM1 promoter reporter, primary screen, cell-based, SK-MEL-5, single point, luciferase; SK-MEL-5 TRPM1 promoter luciferase, 24 h; inhibition, % at 12.5 µM; 330,000 tested, 0.83% active; AID 488899, 2010;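 active means mean inhibition across replicates of 60% or more, whatever share of single replicates reaches that level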
# Shn3 3UTR inh = reduction of Shn3 3'UTR firefly luciferase signal, primary screen, Schnurri-3 inhibitor project, cell-based, Clone20 osteoblasts, set 2; Clone20 osteoblast Shn3 3'UTR firefly luciferase, 24 h; 360,000 tested, 0.52% active; AID 588674, 2011; inhibition, % at 12.5 µM;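 active means mean inhibition of at least 75% with every replicate also reaching 75%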;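 further: 0% = median of neutral control wells and 100% = pilot-screen positive control compound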
# HIF-2a inh = HIF-2a reporter inhibitors, primary screen, luminescence, 786-0 RCC cells; 786-0 RCC cells HIF-2a reporter, luciferase luminescence, overnight; inhibition, % at 18.8 µM; 360,000 tested, 0.72% active;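 active means inhibition of the luminescence signal of 40% or more relative to plate controls, in a single-dose primary screen at 18.75 µM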
# PAX8 reporter = inhibitors of PAX8-driven TPO luciferase reporter, primary screen, RMG-I cells, single concentration. SteadyGlo, 24 h. inhibition, % at 12.6 µM. 360,000 tested, 1.2% active. AID 652154, 2013;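 active means mean replicate inhibition at least 60% with every replicate also reaching 60%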;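 further: luciferase light reporting Pax8 driven TPO promoter activity; plate controls were median of neutral control wells for no effect and mitoxantrone controls for full effect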
# EBV LMP1 NFkB = EBV LMP1-driven NF-kappaB luciferase reporter inhibitors, primary screen, cell-based, luminescence, single point; 350,000 tested, 0.69% active; inhibition, % at 12.5 µM; LMP1-induced NF-kappaB luciferase reporter cells; in the data active means inhibition above about 41%;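 further: 0% = neutral control wells and 100% = reference inhibitor control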
# Numbers without * were called inactive; x = not tested or not shown.
SMILES,Peg3 promoter,MITF TRPM1 inh,Shn3 3UTR inh,HIF-2a inh,PAX8 reporter,EBV LMP1 NFkB
COc1cccc(S(=O)(=O)N2CCCCN3[C@@H](CO)[C@H](c4ccc(C#CC(C)C)cc4)[C@@H]3C2)c1,x,x,x,x,65*,x
C[C@H]1CCCCO[C@H](CN(C)C(=O)Nc2ccc(F)cc2)[C@@H](C)CN([C@@H](C)CO)C(=O)c2cc(NC(=O)Nc3ccccc3)ccc2O1,x,x,x,x,-10,x
COc1cccc(-c2c(-c3cc(OC)cc(OC)c3)n(C)c3ccc(-c4cnc(N5CCOCC5)nc4)cc23)c1,49,-7,2,13,84*,-64
COc1cccc(-c2ccc3c(c2)[C@@H]2[C@@H](CCN2C(=O)c2ccccc2F)[C@H](CO)N3C)c1,x,x,x,x,72*,x
CCN(C[C@@H]1[C@@H](c2ccc(-c3cccnc3)cc2)[C@@H](CO)N1C(C)=O)C(C)=O,x,x,x,x,0,x
COc1cc(OC)c2c(-c3ccccc3)cc(=O)oc2c1C(CCN1CCCC1)c1ccc2c(c1)OCO2 (stereo not given),91*,35,-15,2,7,-8
COC(=O)c1c(NC(=S)NN2CCN(C)CC2)sc2c1CCC(C)C2 (stereo not given),107*,51,17,-10,8,-18
Cc1cc(N2CCN(C(=O)c3ccoc3)CC2)n2nc(-c3ccccc3)cc2n1,8,x,-30,6,-8,4
C[C@H]1CN([C@@H](C)CO)C(=O)c2ccccc2-c2ccccc2CO[C@@H]1CN(C)Cc1ccc(Cl)c(Cl)c1,x,x,x,x,38,x
Cc1ccc(NC(=O)c2cc(S(=O)(=O)NCCC3=CCCCC3)ccc2F)cc1,30,-10,75,7,64*,-10
CCc1ccc2c(c1)C1(C(=O)N2)N2CCCC2C(C(=O)c2ccc3ccccc3c2)C12C(=O)Nc1ccccc12 (stereo not given),104*,4,-3,-145,x,-4
COc1ccc(C(NC(=O)C2CCN(Cc3ccc(Oc4ccccc4)cc3)CC2)c2ccccc2C)cn1 (stereo not given),22,x,50,-6,63*,x
COc1cc(/C=N/NC(=O)c2ccc(-n3cccc3)cc2)ccc1O,-11,-24,-39,-11,72*,1
OC(CNCC1CCCO1)Cn1c2ccc(Cl)cc2c2cc(Cl)ccc21 (stereo not given),106*,-59,-16,18,x,-36
O=C1CC(Sc2nnc(-c3ccccc3O)o2)C(=O)N1c1ccccc1 (stereo not given),31,6,93*,15,x,-3
C[C@H](CO)N1C[C@H](C)[C@H](CN(C)C(=O)C2CCCCC2)OCCCC[C@H](C)Oc2ccc(NC(=O)Nc3ccc(F)cc3)cc2C1=O,x,x,x,x,74*,x
C[C@@H]1CCCCO[C@H](CN(C)Cc2ccc(C(=O)O)cc2)[C@H](C)CN([C@@H](C)CO)C(=O)c2cc(NC(=O)C3CCCCC3)ccc2O1,x,x,x,x,11,x
CC(C)c1cccc(-c2ccc3c(c2)S(=O)(=O)c2cccc(C(=O)NCc4ccccc4)c2C3=O)c1,43,12,23,7,12,3
CCOc1cccc(/C=N/NC(=S)Nc2ccccc2[N+](=O)[O-])c1O,4,58,24,48*,40,35
CCCCOc1ccc(/C=N/Nc2cc(N3CCOCC3)nc(C)n2)cc1,13,-16,14,8,6,-11
CCC(=O)Nc1ccc2c(c1)C(=O)N(C)C[C@@H](OC)[C@H](C)CN(CCc1ccccc1)[C@H](C)CO2,x,x,x,x,26,x
COc1cc(SC#N)ccc1N=Cc1c(C)[nH]n(-c2ccc(Cl)cc2)c1=O,56*,45,68,12,x,-92
C[C@H](CO)N1C[C@H](C)[C@@H](CN(C)CC2CCCCC2)OCCCC[C@H](C)Oc2ccc(NS(=O)(=O)c3cccs3)cc2C1=O,x,x,x,x,-5,x
COc1cc(NC(=O)c2ccno2)cc(C(=O)Nc2cccc(C(F)(F)F)c2)c1,1,2,0,-20,28,9
C=C(C)COc1ccc(-c2n[nH]c(C)c2-c2ccc(OC)cc2)c(O)c1,80*,6,40,19,x,3
SMILES,Peg3 promoter,MITF TRPM1 inh,Shn3 3UTR inh,HIF-2a inh,PAX8 reporter,EBV LMP1 NFkB
CN(C)/C=C/C(=O)/C=C/c1ccc(Cl)cc1,-152,-50,-31,-177,-81,-15
C[C@H]1CN([C@@H](C)CO)C(=O)c2cc(NC(=O)Nc3ccccc3)ccc2O[C@H]1CN(C)Cc1ccc(-c2ccccc2)cc1,x,x,x,x,8,x
O=C(C[C@H]1C[C@H]2c3cc(NC(=O)Nc4ccccc4)ccc3O[C@H]2[C@@H](CO)O1)NCc1cccnc1,x,x,x,x,7,x
Cc1ccc(-c2cc(C(=O)N/N=C/C(Br)=C/c3ccccc3)n[nH]2)o1,-16,12,5,-15,74*,-20
Cc1ccc(S(=O)(=O)Nc2ccc3c(c2)C(=O)N([C@@H](C)CO)C[C@@H](C)[C@@H](CN(C)C(=O)Nc2ccccc2)OCCCC[C@H](C)O3)cc1,x,x,x,x,-15,x
C[C@@H]1CN([C@@H](C)CO)C(=O)c2cc(NC(=O)CCN3CCOCC3)ccc2O[C@H]1CN(C)Cc1ccc2c(c1)OCO2,x,x,x,x,1,x
C[C@@H]1CCCCO[C@@H](CN(C)Cc2ccc(Cl)c(Cl)c2)[C@H](C)CN([C@@H](C)CO)C(=O)c2cc(NC(=O)Nc3ccccc3)ccc2O1,x,x,x,x,86*,x
CC1=C(C)CS(=O)N(S(=O)(=O)c2ccccc2)C1 (stereo not given),5,0,24,17,x,11
CCn1c(=O)cc(SCC(=O)Nc2ccc(C)cn2)c2ccccc21,83*,-1,-79,-357,58,-32
COc1cc(/C=N/NC(N)=S)ccc1OCc1ccc(C)cc1,-95,-8,19,-97,75*,-10
CCn1c(=O)cc(SCC(=O)NCc2ccc(C)cc2)c2ccccc21,2,3,-9,3,12,-17
COc1ccccc1-c1cc(C(F)(F)F)nc(S(=O)(=O)CCCC(=O)O)n1,2,12,3,-1,x,-15
COc1ccc(NC(=O)CSc2nnc(-c3cccc(O)c3)o2)cc1,-204,-19,-6,-136,-102,6
COc1cc2ccccc2nn1,-9,-5,-23,3,20,-11
C[C@H]1CN([C@@H](C)CO)C(=O)c2ccccc2-c2ccccc2CO[C@H]1CN(C)S(=O)(=O)c1ccc(Cl)cc1,x,x,x,x,21,x
O=C(C[C@H]1C/C=C\C[C@H](NC(=O)OCC2c3ccccc3-c3ccccc32)C(=O)OC[C@H](Cc2ccccc2)NC1=O)N[C@H](CO)Cc1ccccc1,75*,2,20,0,21,-1
CCCNC(=O)N1CC(=O)N2[C@H](C1)[C@H](c1ccc(-c3cccc(C)c3)cc1)[C@@H]2CO,x,x,x,x,-24,x

# Screening data: PubChem BioAssay, several laboratories
